From PubChem
Shown are actives, neighbours in structure and some others; about 0.43% of the full set was active somewhere.
GAA inhib: qHTS Assay for Inhibitors of Human alpha-Glucosidase as a Potential Chaperone Treatment of Pompe Disease; Lysosomal alpha-glucosidase (Homo sapiens), P10253; purified human GAA, 4-MU-alpha-glucoside fluorescence; Potency, µM (top dose mostly 76.9 µM), inactives show top-dose activity change, negative = inhibition, hits mostly inhibitors; 200,000 tested, 0.005% active; AID 1466, 2008;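 also: potency is read from the fitted curve at half-maximal effect; plate controls were uninhibited enzyme wells for no effect and no-enzyme background for full effect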
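Read-out is 4-methylumbelliferone fluorescence (Ex 365/Em 440 nm) after NaOH/glycine stop at pH 10. Enzyme 4 nM, substrate 400 uM, pH 5.0 citrate buffer, 20 min room temperature; AC50 from Hill-equation concentration-response.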
N370S GC: qHTS Assay for Inhibitors and Activators of N370S glucocerebrosidase as a Potential Chaperone Treatment of Gaucher Disease. Lysosomal acid glucosylceramidase (Homo sapiens), P04062. 330,000 tested, 0.092% active. N370S GC spleen homogenate, 4MU-glucoside fluorescence. Potency, µM (highest dose often 59.4 µM), without a hit: at the highest dose activity change, negative = inhibition, hits mostly inhibitors;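 also: potency is read from the fitted curve at half-maximal effect; 0% = full enzyme activity and -100% = no enzyme basal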
GLA inh pH 4.5: qHTS Assay for Inhibitors of Human alpha-Galactosidase at pH 4.5; purified enzyme, 4-MU-alpha-Gal fluorescence, pH 4.5; activity change, negative = inhibition, % at 105 µM; 230,000 tested, under 10 active; AID 1467, 2008;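 also: 0% = full activity with enzyme and -100% = basal without enzyme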
GAA glycogen: qHTS Assay for Inhibitors and Activators of Human alpha-Glucosidase Cleavage of Glycogen; 300,000 tested, 0.38% active; recombinant GAA, glycogen substrate, Amplex Red glucose oxidase fluorescence; Lysosomal alpha-glucosidase (Homo sapiens), P10253; Potency, µM (doses to about 76.4 µM), for the others: at the highest dose activity change, negative = inhibition, usual class: inhibitors;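 also: potency is read from the fitted curve at half-maximal effect; 0% = full enzyme reaction and -100% = no-enzyme basal signal; the screen sought inhibitors and activators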
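Recombinant human alpha-glucosidase (4 nM final) hydrolysed bovine liver glycogen (30 ug) for 40 min at 37 C in pH 5.0 citrate/phosphate with 0.01% Tween-20. Released glucose detected by glucose oxidase/Amplex Red, Ex 573/Em 610 nm. Compounds up to 77 uM; AC50 from Hill fits.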
aGlu spleen mod: qHTS Assay for Inhibitors and Activators of Human alpha-Glucosidase From Spleen Homogenate; Potency, µM (doses to about 79.9 µM), for inactives: top-dose activity change, negative = inhibition, most hits filed as inhibitors; 240,000 tested, 0.006% active; human spleen homogenate, 4-MU-alpha-glucoside fluorescence; Lysosomal alpha-glucosidase (Homo sapiens), P10253;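 also: potency is read from the fitted curve at half-maximal effect; 0% = enzyme with vehicle and -100% = no enzyme basal signal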
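Human spleen homogenate (1 ug) with 4-methylumbelliferyl-alpha-D-glucopyranoside (1 mM final) in 50 mM citrate/phosphate pH 5.0, 0.01% Tween-20; 40 min at 37 C. Stopped at pH 10; 4-MU fluorescence Ex 365/Em 440 nm; AC50 by Hill fit.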
aGal spleen mod: qHTS Assay for Inhibitors and Activators of Human alpha-Galactosidase From Spleen Homogenate; Alpha-galactosidase A (Homo sapiens), P06280; human spleen homogenate, 4MU-alpha-Gal fluorescence, 40 min; Potency, µM (series often up to 80 µM), inactives show at the highest dose activity change, negative = inhibition, usual class: inhibitors; 240,000 tested, 0.008% active;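 also: potency is read from the fitted curve at half-maximal effect; 0% = enzyme with vehicle and -100% = no enzyme basal signal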
Target sequence (P06280 32-429 limits assumed): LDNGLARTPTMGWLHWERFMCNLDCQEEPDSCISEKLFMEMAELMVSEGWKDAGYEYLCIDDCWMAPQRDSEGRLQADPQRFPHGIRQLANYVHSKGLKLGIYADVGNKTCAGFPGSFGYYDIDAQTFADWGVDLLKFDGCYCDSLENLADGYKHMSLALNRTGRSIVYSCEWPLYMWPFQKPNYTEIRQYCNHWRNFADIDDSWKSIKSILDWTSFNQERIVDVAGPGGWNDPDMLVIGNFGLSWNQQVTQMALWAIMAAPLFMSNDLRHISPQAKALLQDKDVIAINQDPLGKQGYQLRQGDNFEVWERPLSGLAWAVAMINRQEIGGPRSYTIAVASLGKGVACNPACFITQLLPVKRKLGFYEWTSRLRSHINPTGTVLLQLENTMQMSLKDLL
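qHTS titration in buffer at pH 5.0. Alpha-galactosidase activity in spleen homogenate was measured via 4-methylumbelliferone release from 1 mM fluorogenic substrate after 40 min at 37C and a pH 10 stop. AC50 came from Hill fits of control-normalized data.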
Numbers without * were called inactive; u = inconclusive; x = no result given; [ ] = remark or other dose. Calls follow the shape of the dose curve; as a rule, active = well fitted curve in the direction sought with a large enough effect; inconclusive = small, poorly fitted or top-dose-only effect, or another doubt; inactive = no such curve, though single readings can be large; an effect the other way counts as inactive or inconclusive.

SMILES	GAA inhib	N370S GC	GLA inh pH 4.5	GAA glycogen	aGlu spleen mod	aGal spleen mod
C(C#CCCCCCCCCC[n+]1ccccc1)#CCCCCCCCCC[n+]1ccccc1	x	11µM*	x	x	x	x
COc1ccc(-c2cc(=O)c3c(O)c(OC)c(OC)c(OC)c3o2)cc1OC	x	0%	3	x	1%	2%
C#CCOCCOCCOCCNc1nc(N2CCN(C(=O)CCCCCCCCCCNC(=O)[C@H]([C@@H](C)CC)n3cc(CCCCN=C(N)N)nn3)CC2)nc(N2CCN(C(=O)CCCCCCCCCCNC(=O)[C@H](CCCCN)n3cc(C)nn3)CC2)n1	x	16µM*	x	x	x	x
CC(C)OC(C)C	x	-4%	x	x	-1%	7%
CCOC(=O)Nc1sc(=S)n(C)c1C	3%	13%	-4	7.9µM*	8%	3%
C=CCc1c(C)nc(-c2ccccc2)nc1N/N=C/c1ccncc1	u	u	-6	-9%	x	-6%
NNC(=O)c1nc(-c2ccccc2)n2c1CCCCC2	3%	27%	3	18µM*	-8%	2%
COc1cc(Cl)ccc1NC(=S)N(CCCN1CCOCC1)Cc1cn(C)c2ccccc12	5%	7.1µM*	-10	-8%	-11%	-2%
CCC(=O)Oc1c(Sc2ccc(Cl)cc2)c(C)nn1C(C)(C)C	x	x	x	-2%[76.3 µM]	x	x
C(=N\N1CCN(C2c3ccccc3-c3ccccc32)CC1)/c1ccncc1	2%	-12%	-6	-10%	-5%	-2%
N#C/C(=C/c1ccc(F)cc1)S(=O)(=O)c1ccccc1	x	-17%	-4	-5%	6%	16%
Cc1ccc2c(c1)c1c(n2CC(O)CNC2CCCCC2)CCCC1 (centres undefined)	u	-16%	1	-5%	-16%	-18%
CCCc1cc(Nc2c(C)n(C)n(-c3ccccc3)c2=O)n2c(nc3ccccc32)c1C#N	u	-7%	-18	14µM*	-2%	10%
C=CCn1cc(/C=N/Nc2nc3ccccc3[nH]2)c2ccccc21	-8%	u	2	28µM*	-5%	1%
COc1cc(/C=N/Nc2nc3ccccc3[nH]2)ccc1O	3%	-10%	6	22µM*	-19%	7%
Cc1cc(N/N=C/c2ccc(O)cc2O)nc(N2CCOCC2)n1	-14%	-11%	-8	16µM*	-2%	5%
O=C1NCCCc2c1oc1ccc(O)cc21	-6%	7%	3	-7%	-12%	-6%
Nc1cc(CN2C(=O)c3ccccc3C2=O)cc(Cl)c1O	-6%	-8%	-7	7.9µM*	1%	3%
COC(=O)c1[nH]c2cc(OC)ccc2c1N	4%	-11%	4	35µM*	7%	9%
Cc1ccc(C)c(NC(=O)C2CCCN(S(=O)(=O)c3ccc4[nH]c(=O)ccc4c3)C2)c1 (centres undefined)	x	-23%	x	32µM*	x	x
O=C(NNc1ccc(-c2csnn2)cc1)c1ccccc1C(F)(F)F	1%	0%	0	9.9µM*	4%	4%
CC1CCc2c(nc3ncnn3c2N2CCN(c3ccccc3F)CC2)C1 (centres undefined)	-3%	-3%	-3	1%	-5%	u
CC(C)(C)NC(=O)C1CCN(S(=O)(=O)c2cccc3nsnc23)CC1	x	9%	x	-7%[76.3 µM]	x	x
CC(=O)N1CCN(c2ccc(NC(=O)C(c3ccccc3)c3ccccc3)cc2)CC1	x	13µM*	x	-2%[76.3 µM]	x	x
COc1ccc2[nH]cc(CCNc3nc(-c4ccc(N(C)C)cc4)nc4ccccc34)c2c1	x	u	x	x	2%	23%
SMILES	GAA inhib	N370S GC	GLA inh pH 4.5	GAA glycogen	aGlu spleen mod	aGal spleen mod
CNC(=O)c1c(NC(=O)c2ccco2)sc2c1CCCC2	x	25%	x	-1%[76.3 µM]	x	x
CC(=O)Oc1c(C)cc(O)c2ccccc12	2%	8%	-1	14µM*	2%	4%
CC(C)=CC[C@@H](O)C1=CC(=O)c2c(O)ccc(O)c2C1=O	x	-15%	x	x	-7%	-2%
COc1ccc(C2CC(=O)Oc3c(C(CCN4CCOCC4)c4ccc5c(c4)OCO5)c(OC)cc(OC)c32)cc1 (centres undefined)	x	u	x	x	15%	10%
COc1ccc(C(=O)NNc2ccccc2)cc1OC	0%	7%	-3	22µM*	2%	2%
CCOC(=O)C1CCc2sc(N)c(C#N)c21 (centres undefined)	-13%	-1%	-1	5µM*	6%	3%
CCOC(=O)/C=C/C(=O)OCC(=O)Nc1ccc(Cl)cn1	3%	3%	-8	4%	-1%	-21%
CCOc1ccc(N(CC(=O)Nc2ccc(CC)cc2)S(=O)(=O)c2c(C)[nH]c(=O)[nH]c2=O)cc1	x	3.5µM*	x	-18%[76.3 µM]	x	x
Cc1nonc1NC(=O)CSc1nc2ccccc2o1	x	-5%	x	-5%	x	x
O=C(O)COCC(=O)N1CCN(C2c3ccccc3-c3ccccc32)CC1	x	-15%	-3	-9%	-3%	5%
Cc1ccccc1Nc1nc(NCc2ccco2)c2ccccc2n1	-3%	20µM*	2	-2%	-1%	-1%
O=c1cnc2cnc(OCc3ccccc3)nc2n1CCc1ccccc1	x	u	x	x	0%	-6%
O=C1/C(=C\c2ccc(O)c(O)c2)N=C2CCCCCN12	x	-14%	-15	7.1µM*	-7%	-7%
O=c1c(O)c(-c2ccc(O)cc2O)oc2cc(O)cc(O)c12	0%[15.4 µM]	-10%	0	3.2µM*	-11%	-1%
COc1cccc2c1cc1c(=O)n(CC(=O)N3CCC(C)CC3)nc(C)n12	x	3%	x	1%[76.3 µM]	x	x
O=C(COc1ccc2ccccc2c1)NNC(=O)Cc1ccccc1	-1%	-15%	-2	9%	-12%	-8%
C=C[C@@H](C1=CC(=O)C(OC)=C(OC)C1=O)c1ccccc1	x	-17%	-1	x	-1%	-11%
Cc1cc(C)nc(-n2nc(C)cc2Nc2ccccc2)n1	-15%	24%	-2	-20%	-6%	-1%
C/C(=N\Nc1ccc(C(=O)O)cc1)c1ccc2c(c1)Nc1ccccc1S2	x	-8%	-10	11µM*	3%	-10%
